# CHX counter: affects cycloheximide protein synthesis inhibition readout, counter-screen | AID 2314 | hit rate 12% among 300,000 | max response, % | cell reporter, cycloheximide protein synthesis inhibition counterscreen; in the data active = max response mostly above about 13%, no sharp cut-off; inactive = mostly below about 14%; note: read at 38.3 µM for the half of the compounds with a filed dose; 0% is about no effect
# AMA1 RON2 block: inhibitors of Plasmodium falciparum AMA1-RON2 interaction; AlphaScreen AMA1-biotinylated RON2 peptide binding; Potency, µM (doses to about 58.2 µM), for the others: at the top dose activity change, negative = inhibition, most hits filed as inhibitors; hit rate 0.2% among 360,000;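 note: potency is the fitted concentration of half-maximal effect; 0% = vehicle wells and -100% = peptide control; nearly all actives have a fitted effect of over 45% in size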
#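 AMA1 (3D7) with his tag at 25 nM final met compounds first, then biotinylated RON2 peptide at 25 nM; detection used donor plus acceptor beads, 10 µg/mL apiece, read by AlphaScreen after 30 min at room temperature.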
# Pf growth 96h: P. falciparum growth inhibition at 96 hours | P. falciparum luciferase reporter growth, 96 h | Potency, µM (series often up to 28.7 µM), inactives show at the highest dose activity change, negative = inhibition, usual class: inhibitors | hit rate 6.9% among 320,000 | AID 504834; note: potency is the fitted concentration of half-maximal effect; % is set by controls: 0 for no effect and ±100 for the full control effect
#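 P. falciparum expressing integrated firefly luciferase, in erythrocytes at 2% hematocrit, 0.05% parasitemia, incubated with compounds 96 h at 37 C, 5% CO2. Growth inhibition read as loss of luminescence; two-generation exposure targets delayed-death apicoplast inhibitors.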
# Pf growth 48h: inhibits P. falciparum growth in the first generation, 48 h; P. falciparum luciferase growth in erythrocytes, 48 h; Potency, µM (series often up to 28.7 µM), for inactives: at the top dose activity change, negative = inhibition, hits mostly inhibitors; hit rate 5.9% among 310,000; note: potency is the fitted concentration of half-maximal effect; % is set by controls: 0 for no effect and ±100 for the full control effect
#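 Firefly luciferase activity from engineered P. falciparum reports growth; inhibitors lower the luminescent signal. Cultures contained 2% hematocrit erythrocytes at 0.1% final parasitemia.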
# Shiga inhibitor: inhibitors of Shiga toxin in Vero cells | Vero cells, Shiga toxin protein synthesis inhibition reporter | inhibition, % at 38.7 µM | hit rate 9.2% among 290,000 | AID 2315; in the data active = inhibition mostly above about 28%, no sharp cut-off; inactive = mostly below about 43%; note: 0% is about no effect
# SARS PLpro yeast: blocks SARS-CoV papain-like protease in a yeast assay; S. cerevisiae expressing SARS-CoV PLpro, growth rescue; Potency, µM (titrated, usually from 32.9 µM), for the others: top-dose activity, positive = growth rescue, most hits filed as activators; hit rate 0.19% among 330,000; AID 485353; calls by dose curve; note: potency is the fitted concentration of half-maximal effect; 0% is about no effect; nearly all actives have a fitted effect of over 55% in size
# Active calls of the source: *; ? = inconclusive; . = no result given; [ ] = another dose, or the depositor's remark. Shown are actives, neighbours in structure and some others; about 19% of the full set was active somewhere. Unless noted, calls come from the whole dose curve; as a rule, active = well fitted curve in the direction sought with a large enough effect; inconclusive = small, poorly fitted or top-dose-only effect, or another doubt; inactive = no such curve, though single readings can be large; an effect the other way counts as inactive or inconclusive.
SMILES,CHX counter,AMA1 RON2 block,Pf growth 96h,Pf growth 48h,Shiga inhibitor,SARS PLpro yeast
COc1ccc(CCN(C)Cc2ccc(OC)c(OCc3ccccc3)c2)cc1OC,-1.3,-13.4%,10.4µM*,?,-20.4,-6.2%
CCOC(=O)COc1coc(CN2CCN(c3ccccc3)CC2)cc1=O,-2.4,7.9%,?,9.8%,21.0,-6.5%
CN(C)S(=O)(=O)c1ccc(NC(=S)NC(=O)c2ccc(Br)o2)cc1,5.0,.,16.9%,-7.6%,-0.3,0.3%
COC(=O)c1cn(NC(=O)c2ccncc2)c(=O)c2ccccc12,-2.6,1.8%,5.86µM*,11.1%,41.0,-1.4%
COc1ccc(C(=O)CCC(=O)N2CCN(c3ccc(C)cc3)C(C)C2)cc1 (stereo not drawn),-2.8,-12.6%,9.28µM*,-15.6%,-8.3,-11.3%
COc1cccc(C(=O)NNC(=O)c2ccc3ccccc3c2)c1,.,32.3%,.,.,.,.
C#CC[N+](C)(C)CC#Cc1ccc(C)cc1,-1.4,21.9%,?,1.85µM*,-3.7,-3.1%
C=CCn1c(CNC(=O)c2ccccc2F)nnc1SCc1nc2ccccc2c(=O)[nH]1,0.5,0.0%,27.6%,3.7%,11.6,-2.6%
Cc1nc(C)c(C(=O)N/N=C/c2ccco2)s1,10.1,-1.3%,9.7%,53.6%,-4.0,1.6%
CSCCC(C(=O)NC(C)(C)C)n1c(-c2ccc(C)cc2)nc2ccccc21 (stereo not drawn),.,-22.2%,.,.,.,.
CCOc1ccccc1OCCCC(=O)Nc1ccc(Cl)c(S(=O)(=O)N2CCOCC2)c1,.,3.1%,7.38µM*,9.28µM*,.,4.5%
Cc1ccc(C)c(NC(=S)N2CCC(NC(=O)c3ccccc3)CC2)c1,-5.9,7.4%,30.1%,5.4%,2.5,-1.3%
CC(=O)Nc1cccc(NC(=S)Nc2cccc3ccccc23)c1,44.4*,75.4%,44.8%,18.7%,83.8*,-5.6%
CC1(C)CC(=O)C(N=Nc2ccc(Br)cc2)=C(O)C1,5.5,8.7%,6.9%,13.8%,15.7,0.6%
CCOC(=O)c1cccc(NC(=O)Cn2cnc3c2c(=O)n(C)c(=O)n3C)c1,-1.5,0.0%,10.6%,8.3%,-7.3,8.8%
CC(NS(=O)(=O)OCC(Cl)(Cl)Cl)c1ccc(Br)cc1 (stereo not drawn),-0.4,7.7%,12.2%,7.9%,8.6,-20.1%
CC(=O)c1ccc(-n2c(C)ccc2-c2ccccc2)cc1,28.9*,-23.7%,?,.,32.3,-13.9%
CC(=O)c1cccc(NC(=S)Nc2cccc3ccccc23)c1,44.5*,100.0%,6.6%,0.2%,83.5*,?
CCN(CC)CCCC(C)Nc1cc(/C=C/c2ccccc2Cl)nc2cc(Cl)ccc12 (stereo not drawn),.,.,0.601µM*,0.477µM*,.,.
Oc1cc(Br)ccc1C=Nc1ccc(N2CCCCC2)cc1,10.4,-5.8%,8.28µM*,8.28µM*,34.5,5.3%
Cc1cccc(NC(=O)c2ccccc2C(=O)Nc2cccc(C)c2)c1,.,0.1%,.,.,.,.
Cc1ccn2c(CNCC3OCCc4ccccc43)c(C(=O)N3CCCCCC3)nc2c1 (stereo not drawn),-0.9,1.3%,25.0%,?,2.4,1.1%
CC(=O)O[C@H]1C[C@@]2(C)[C@@H](C[C@@H](O)[C@H]3[C@@]4(C)CC[C@@H](O)[C@@H](C)[C@@H]4CC[C@@]32C)/C1=C(\CCC=C(C)C)C(=O)O,.,-6.3%,?,11.7µM*,.,.
CCOCCn1c(-c2ccc(OC)cc2)nc2ccccc21,21.6,0.0%,118.4%,.,29.1,-2.0%
C=CCn1c(-c2ccc(N)cc2)nc2ccccc21,17.4,-22.4%,116.3%,.,49.9*,-0.5%
SMILES,CHX counter,AMA1 RON2 block,Pf growth 96h,Pf growth 48h,Shiga inhibitor,SARS PLpro yeast
COc1cc(/C=C2\C(=O)ON=C2c2ccccc2)cc(Br)c1O,-1.7,?,-72.5%,-11.4%[0.00184 µM],-2.1,-1.7%
CSCC[C@H](NC(=O)CCNC(C)=O)c1nc2ccccc2[nH]1,1.7,-5.8%,.,7.1%,-6.2,0.6%
CN1CCN(S(=O)(=O)c2ccc3c(c2)oc(=O)n3C)CC1,-1.9,3.6%,?,8.2%,-12.9,16.2%
COc1ccc(-c2n(Cc3ccccc3)c3ccccc3[n+]2Cc2ccccc2)cc1,1.2,-8.2%,?,0.37µM*,-5.9,-0.3%
CC1CCc2c(N3CCC(O)CC3)c(F)cc3c(=O)c(C(=O)O)cn1c23 (stereo not drawn),.,36.2%,6.01µM*,14.7µM*,.,.
C[C@@H]1CN([C@@H](C)CO)S(=O)(=O)c2ccc(Br)cc2O[C@@H]1CN(C)C(=O)c1ccccn1,.,3.8%,.,.,.,.
COc1ccc2c(c1)CCC1C2=NN(/C(C)=C/C(C)=O)C1c1cccc(F)c1 (stereo not drawn),31.5*,20.7%,-16.8%,-12.7%,47.3*,-2.5%
CCc1nc(SCc2ccc(OCC(C)C)cc2)n[nH]1,31.6*,16.4%,10.4µM*,45.2%,58.2*,-16.5%
Cc1cc(C)c2nc(SCC(=O)Nc3ccccc3N3CCOCC3)c(C#N)cc2c1,.,10.4%,.,.,.,.
COc1cc(C(=S)N2CCCC2)ccc1OCc1ccccc1,30.4*,-10.3%,-9.9%,44.9%,66.2*,20.0%
O=c1oc2ccccc2n1CSC1=NCCS1,19.4*,-1.0%,6.1%,?,55.0,0.6%
O=C(CCc1ccncc1)N1CCCC(Nc2ccc(F)c(F)c2)C1 (stereo not drawn),0.5,-6.1%,13.1µM*,-0.2%,-2.4,-6.8%
CCC(=O)N(Cc1cccs1)C1CCOC(C)(C)C1 (stereo not drawn),-3.0,-17.8%,26.3%,?,-4.9,2.3%
CNC(=S)N/N=C/c1cccc(OCc2ccccc2F)c1,26.7*,44.0%,19.6%,-15.9%,51.5*,25.2%
CCCCOC(=O)Nc1nnc(-c2ccccc2OC)s1,-1.1,-5.3%,?,?,-8.7,-0.4%
Clc1ccccc1Cn1nc(-c2ccccc2)nc1-c1ccccc1,17.5*,20.1%,37.7%,-5.5%,12.9,-17.5%
CCn1c(SCc2nc3ccccc3[nH]2)nnc1-c1ccccc1OC,9.7,-0.6%,3.7µM*,?,-4.7,22.5%
CC(C)NC[C@@H](O)COc1cccc2ccccc12,.,0.0%,?,9.28µM*,.,.
CC(C)Oc1ccc(CN2CCC2(C)C(=O)Nc2ccc(Cl)c(Cl)c2)cc1 (stereo not drawn),.,5.6%,.,.,.,.
O=C(O)C(Cc1ccc(O)cc1)N1C(=O)C2CCCCC2C1=O (stereo not drawn),-1.8,-1.2%,-8.8%,9.4%,-4.3,0.3%
CSc1nnc(-c2ccncc2)n1/N=C/c1cn(-c2ccccc2)nc1-c1ccc(Cl)cc1,5.3,-13.9%,0.0%,9.28µM*,3.0,-2.5%
Cc1cccc(-c2nc(C#N)c(NC3CCCCC3)o2)c1,49.9*,-2.5%,4.65µM*,64.5%,168.1*,-3.5%
O=C(NN1C(=O)C2C3c4ccccc4C(c4ccccc43)C2C1=O)C1CC1 (stereo not drawn),-4.2,2.9%,154.2%,4.1%,-3.0,0.1%
CCn1c(C)[n+](CCOCC[n+]2c(C)n(CC)c3cc(Cl)c(Cl)cc32)c2cc(Cl)c(Cl)cc21,-2.9,6.8%,10.4µM*,.,1.3,-7.9%
